Source: PubChem BioAssay AID602261 (Sanford-Burnham Center for Chemical Genomics, 2012)
The whole screen tested about 360,000 compounds, of which about 2,400 (0.67%) were called active. This is one part of a sample in which actives are shown more often than they occur. Unmarked numbers belong to inactive results.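 The calls were made as follows: active = compounds whose normalised, plate-corrected inhibition of enzyme fluorescence in the single-dose primary screen is 50% or more; inactive = the rest.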

These molecules were tested against Fatty acid synthase (Homo sapiens) (UniProt P49327) (assay: FAS thioesterase domain inhibitors, primary screen, biochemical, fluorescence intensity, uHTS (AID 602261;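 also: 0% = DMSO with enzyme and 100% = substrate without enzyme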)). Settings: recombinant FAS-TE, OMFH fluorogenic substrate, fluorescence endpoint; at 15 µM; stronger effect = higher value.
Fatty acid synthase (Homo sapiens), sequence (P49327 whole entry, looked up, the tested form may be a part): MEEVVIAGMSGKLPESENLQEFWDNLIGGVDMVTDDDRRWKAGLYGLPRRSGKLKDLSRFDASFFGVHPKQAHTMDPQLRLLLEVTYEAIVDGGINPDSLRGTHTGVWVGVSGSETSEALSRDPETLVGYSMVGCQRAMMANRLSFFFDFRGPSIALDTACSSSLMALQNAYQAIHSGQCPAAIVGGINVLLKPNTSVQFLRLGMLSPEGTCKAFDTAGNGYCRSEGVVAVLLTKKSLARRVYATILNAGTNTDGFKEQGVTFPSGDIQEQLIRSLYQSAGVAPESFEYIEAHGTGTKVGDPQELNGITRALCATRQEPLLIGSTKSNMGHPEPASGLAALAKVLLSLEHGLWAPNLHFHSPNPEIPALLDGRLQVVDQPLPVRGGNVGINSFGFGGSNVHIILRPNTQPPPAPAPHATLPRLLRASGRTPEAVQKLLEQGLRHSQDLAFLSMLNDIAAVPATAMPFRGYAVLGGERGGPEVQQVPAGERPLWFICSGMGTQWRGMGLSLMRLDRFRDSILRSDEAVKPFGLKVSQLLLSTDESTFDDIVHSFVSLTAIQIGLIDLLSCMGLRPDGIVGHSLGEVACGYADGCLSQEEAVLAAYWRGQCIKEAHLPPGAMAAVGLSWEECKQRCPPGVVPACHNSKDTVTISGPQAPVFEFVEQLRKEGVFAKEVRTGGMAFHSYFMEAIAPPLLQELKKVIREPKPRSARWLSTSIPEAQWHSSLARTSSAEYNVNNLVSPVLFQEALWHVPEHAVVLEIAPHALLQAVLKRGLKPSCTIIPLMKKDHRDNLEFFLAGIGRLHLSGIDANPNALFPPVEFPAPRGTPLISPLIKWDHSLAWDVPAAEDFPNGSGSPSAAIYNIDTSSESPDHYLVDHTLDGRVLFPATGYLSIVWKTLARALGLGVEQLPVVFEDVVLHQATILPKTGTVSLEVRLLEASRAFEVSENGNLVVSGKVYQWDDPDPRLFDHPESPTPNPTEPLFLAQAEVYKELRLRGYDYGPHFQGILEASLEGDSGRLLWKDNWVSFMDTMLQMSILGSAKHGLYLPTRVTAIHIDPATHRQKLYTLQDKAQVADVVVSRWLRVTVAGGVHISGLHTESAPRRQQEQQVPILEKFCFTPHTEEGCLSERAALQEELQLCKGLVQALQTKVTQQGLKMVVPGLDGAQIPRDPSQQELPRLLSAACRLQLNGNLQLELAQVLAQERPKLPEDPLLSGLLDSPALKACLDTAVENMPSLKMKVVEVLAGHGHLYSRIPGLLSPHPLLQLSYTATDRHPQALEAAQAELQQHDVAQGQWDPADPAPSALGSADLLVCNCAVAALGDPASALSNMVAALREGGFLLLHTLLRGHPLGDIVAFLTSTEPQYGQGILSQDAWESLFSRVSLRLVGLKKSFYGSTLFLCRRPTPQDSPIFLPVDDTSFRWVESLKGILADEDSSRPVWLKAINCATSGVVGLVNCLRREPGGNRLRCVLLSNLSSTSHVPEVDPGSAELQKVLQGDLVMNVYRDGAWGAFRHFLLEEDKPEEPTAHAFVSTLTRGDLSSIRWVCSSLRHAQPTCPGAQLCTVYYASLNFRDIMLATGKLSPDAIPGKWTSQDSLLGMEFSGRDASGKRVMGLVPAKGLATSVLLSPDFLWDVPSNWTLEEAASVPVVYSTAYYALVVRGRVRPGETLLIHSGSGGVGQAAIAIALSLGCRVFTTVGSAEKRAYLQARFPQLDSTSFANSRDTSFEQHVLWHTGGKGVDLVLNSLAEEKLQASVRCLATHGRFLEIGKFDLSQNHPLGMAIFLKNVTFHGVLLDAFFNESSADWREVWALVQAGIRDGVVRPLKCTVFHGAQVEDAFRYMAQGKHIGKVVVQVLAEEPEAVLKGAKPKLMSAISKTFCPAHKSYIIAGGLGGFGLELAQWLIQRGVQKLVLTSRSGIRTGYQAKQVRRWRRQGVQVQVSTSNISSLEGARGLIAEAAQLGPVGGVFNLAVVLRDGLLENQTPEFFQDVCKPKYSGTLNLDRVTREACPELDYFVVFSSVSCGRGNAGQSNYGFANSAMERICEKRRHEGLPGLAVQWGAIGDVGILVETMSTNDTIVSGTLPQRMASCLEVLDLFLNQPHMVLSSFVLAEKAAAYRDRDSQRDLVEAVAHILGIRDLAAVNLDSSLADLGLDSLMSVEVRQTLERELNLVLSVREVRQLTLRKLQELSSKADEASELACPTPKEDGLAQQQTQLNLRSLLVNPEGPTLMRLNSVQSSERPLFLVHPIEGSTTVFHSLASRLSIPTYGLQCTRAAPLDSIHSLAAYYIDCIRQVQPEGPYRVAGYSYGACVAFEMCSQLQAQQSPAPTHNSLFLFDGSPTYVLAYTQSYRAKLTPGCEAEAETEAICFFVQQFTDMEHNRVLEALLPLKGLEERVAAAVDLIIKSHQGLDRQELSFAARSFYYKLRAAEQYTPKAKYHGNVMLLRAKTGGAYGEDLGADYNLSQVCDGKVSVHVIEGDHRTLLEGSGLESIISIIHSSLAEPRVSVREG
`COc1ccc(S(=O)(=O)Nc2ccc(F)cc2)c(C)c1C` gave an inhibition of 1.1%.
In the case of `Oc1c(Cl)cc(Cl)c(Cl)c1Cc1c(O)c(Cl)cc(Cl)c1Cl`, the inhibition is reported as 83.7% (active).
Work on `COCCCNCC(=O)Nc1sc(C)c(C)c1C(=O)OC` yielded an inhibition of -3.7%.
`CCc1ccc(C(=O)CSc2nnc(C)c(=O)[nH]2)cc1` was tested, and the inhibition was -4.7%.
Work on `NS(=O)(=O)c1cccc(NC(=O)COC(=O)c2cc([N+](=O)[O-])ccc2N2CCCC2)c1` yielded an inhibition of 26.9%.
`CCCNC(=O)COc1coc(CN2CCN(Cc3ccccc3)CC2)cc1=O` was tested, and the inhibition was -9.4%.
Work on `CC(C)(C)OC(=O)NCCCCCNC(=O)c1[nH]cnc1C(=O)Nc1nccs1` yielded an inhibition of -15.7%.
Molecule `O=C(NCc1ccccc1)C1CCCN(c2nc3ccsc3c(=O)s2)C1` (stereo not given) has an inhibition of -1.5%.
In the case of `CC1(C(=O)NS(=O)(=O)c2ccc(C#N)cc2)CCN1C(=O)CC1CCCC1` (stereo not given), the inhibition is reported as 4.2%.
`O=C(CN1CCC(NC(=O)Nc2ccccc2)CC1)Nc1cccc([N+](=O)[O-])c1` was tested, and the inhibition was 1.8%.
In the case of `C=C(Cl)COC(=O)C1C2C=CC(C2)C1C(=O)O` (stereo not given), the inhibition is reported as -6.6%.
For `CCOc1ccc(Br)cc1S(=O)(=O)Nc1cccc(S(=O)(=O)N(CC)CC)c1`, the inhibition was 22.7%.
In the case of `Fc1ccc(-c2csc(-c3ccc(C4SCCS4)cc3)n2)cc1F`, the inhibition is reported as 33%.
`Cc1ccc(NC(=O)C(=O)NCC2CCN(C(=O)c3cccc([N+](=O)[O-])c3)CC2)cc1` gave an inhibition of 0.8%.
With `CCOC(=O)C(C)n1cnc2c(nnn2-c2ccc(F)cc2)c1=O` (stereo not given) the inhibition was -7.4%.
For `CC(=O)c1sc(N/N=C/c2ccc(C(C)C)cc2)nc1C`, the inhibition was 58.4% (active).
With `O=C(C[C@H]1C[C@H](C(=O)N2CCOCC2)[C@@]2(CCC3CCCC3)c3[nH]c4ccc(Cl)cc4c3CCN2C1=O)NCc1ccco1` the inhibition was 88.8% (active).
`O=C(CP(=O)(c1ccccc1)c1ccccc1)N1CCOCC1` was tested, and the inhibition was -3.5%.
In the case of `CC(C)(C)c1ccc(/C=C/C(=O)NC2CCS(=O)(=O)C2)cc1` (stereo not given), the inhibition is reported as -0.6%.
In the case of `C[C@H]1CN([C@@H](C)CO)C(=O)CCCn2nncc2CO[C@@H]1CN(C)Cc1ccc(Oc2ccccc2)cc1`, the inhibition is reported as -4.9%.
Molecule `COc1ccccc1C(=O)NC(CCSC)C(=O)NNC(=O)c1ccccc1C` (stereo not given) has an inhibition of -1.2%.
Work on `O=C(NC(=S)NC1CCS(=O)(=O)C1)c1cccc([N+](=O)[O-])c1` (stereo not given) yielded an inhibition of -3.5%.
With `COCC(=O)N(C)C[C@H]1Oc2cc(Br)ccc2S(=O)(=O)N([C@H](C)CO)C[C@H]1C` the inhibition was -6%.
With `O=C(NCc1ccc2c(c1)OCO2)c1cc([N+](=O)[O-])ccc1N1CCOCC1` the inhibition was 51.7% (active).
`COc1ccc(N2CCN(S(=O)(=O)c3cc(Br)cnc3N)CC2)cc1` gave an inhibition of -1.1%.
